ClpP mod: qHTS Assay for Activators of ClpP; ATP-dependent Clp protease proteolytic subunit (Bacillus subtilis (strain 168)), P80244; purified B. subtilis ClpP, FRET peptide cleavage, 20 min; Potency, µM (series often up to 57.5 µM); 1.9% of 340,000 active; active = well fitted falling curve with a large enough effect; inconclusive = small, poorly fitted or top-dose-only effect; inactive = no such curve, though single readings can be large or run the other way; note: the source files actives as falling curves though it sought activators and does not explain the sign; nearly all actives have a fitted effect of over 65% in size
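Buffer: 100 mM Tris/HCl pH8, 100 mM KCl, 0.05% low protease BSA, 2.5% glycerol, 0.01% Tween-20. ClpP 10 microg/mL final; 20 min RT; delta FRET normalized to ADEP and DMSO controls.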
RORg inh: qHTS for inhibitors of ROR gamma transcriptional activity | Nuclear receptor ROR-gamma (Mus musculus), P51450 | Drosophila S2 Gal4-RORgamma UAS-luciferase reporter, 20 h | Potency, µM (titrated, usually from 53.6 µM), most hits filed as inhibitors | 5.4% of 310,000 active | AID 2551, 2010; note: nearly all actives have a fitted effect of over 60% in size
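Schneider cells (Drosophila), stable Gal4 DBD–ROR gamma + UAS-luc; 1 hr cmpd preincubation; Cu2+ induction 700 uM final; 20 hr ambient; luminescence.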
Sfp PPTase inh: qHTS Assay for Inhibitors of Bacillus subtilis Sfp phosphopantetheinyl transferase (PPTase); Biochemical Sfp PPTase activity, qHTS; 3.5% of 310,000 active; 4'-phosphopantetheinyl transferase ffp (Bacillus subtilis), Q9F4F7; Potency, µM, most hits filed as inhibitors;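 note: the enzyme is Sfp with the accession as filed and its product quenches rhodamine fluorescence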
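Buffer: 50 mM Hepes-Na pH 7.6, 10 mM MgCl2, 0.01% Nonidet P-40, 0.01% BSA. Enzyme 15 nM, pre-exposed to compound 15 min; substrates then added and fluorescence change tracked over 30 min.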
PINK1 modulator: A Quantitative High throughput Screen to Identify Chemical Modulators of PINK1 Expression | PINK1 immunofluorescence, high-content cytometry, 24 h | Potency, µM (top dose mostly 76.6 µM), usual class: activators | 0.2% of 410,000 active | AID 624263, 2012; active = well fitted activation curve with a large enough effect; inconclusive = small, poorly fitted or top-dose-only effect; cell line not stated here; note: nearly all actives have a fitted effect of over 65% in size
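A stable cell line was treated with compounds at 5 concentrations for 24 hours, with CCCP as control. PINK1 levels and mitochondrial localization were measured by immunofluorescence with mitochondrial, cell and nuclear markers after fixation, read by laser-scanning cytometry.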
Gal4-VP16 FLuc: VP16 counterscreen qHTS for inhibitors of ROR gamma transcriptional activity | AID 2546, 2010 | Potency, µM (top dose mostly 53.6 µM), usual class: inhibitors | Drosophila S2 Gal4-VP16 UAS-luciferase, luminescence, 20 h | 3.5% of 310,000 active;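 note: Gal4-VP16 expression switched on by copper sulfate through the metallothionein promoter; nearly all actives have a fitted effect of over 50% in size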
Epigenetic reg: Quantitative High-Throughput Screen for Regulators of Epigenetic Control; murine LDR cells, GFP reporter derepression, 30 h; Potency, µM (doses to about 53.9 µM), most hits filed as activators; 0.2% of 280,000 active; note: nearly all actives have a fitted effect of over 60% in size
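Murine LDR cells carrying a silenced, genomically integrated CMV-driven GFP reporter were exposed to compound for 30 hours at 37 C. After PBS washes, GFP-positive cells (20–120 um objects) were counted by laser-scanning microplate cytometry.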
Numbers stand for hits; n = inactive; u = inconclusive; x = no result given; [ ] = another dose, or the depositor's remark. Compounds with a hit are over-represented: about 8.1% of the library has one in this group of screens. Unless noted, calls come from the whole dose curve; as a rule, active = well fitted curve in the direction sought with a large enough effect; inconclusive = small, poorly fitted or top-dose-only effect, or another doubt; inactive = no such curve, though single readings can be large; an effect the other way counts as inactive or inconclusive.

SMILES	ClpP mod	RORg inh	Sfp PPTase inh	PINK1 modulator	Gal4-VP16 FLuc	Epigenetic reg
CN(C)CCCn1c(=S)[nH]c2sc3c(c2c1=O)CCCC3	x	14µM	79µM	n	u	x
CCOc1cc(CNn2cn[nH]c2=S)cc(Cl)c1OCc1ccccc1F	n	7.9µM	n	n	6.3µM	n
CCc1nnc(N/N=C/c2cccs2)n1N	n	u	u	n	13µM	n
CCOc1ccc(CCNC(=O)c2nnc(Cc3cc(OC)c(OC)c(OC)c3)o2)cc1OCC	n	x	x	n	x	n
Cc1cccc(Nc2nnc(SCC(=O)Nc3ccccc3[N+](=O)[O-])s2)c1C	n	18µM	n	n	n	n
CN=c1scc(C)n1/N=C/c1ccc(O)c(O)c1O	n	2.2µM	25µM	n	7.1µM	n
COc1ccc(C(=O)N2CCC(C(=O)Nc3ccc(OC)c(OC)c3)CC2)cc1	n	n	89µM	n	n	n
CCN1CCN(Cc2c(O)ccc3c(=O)c(Oc4ccccc4Cl)c(C(F)(F)F)oc23)CC1	n	x	x	n	x	n
Cc1ccnc(SCC(=O)c2ccc(Br)s2)n1	x	u	79.4µM	n	n	n
CN(C)C1C(=O)C(C(N)=O)=C(O)[C@@]2(O)C(=O)C3=C(O)c4c(O)ccc(Cl)c4[C@@H](O)C3C[C@@H]12 (some centres undefined)	x	x	x	x	x	n
Cc1ccc(Cn2c(CCNC(=O)c3cccc(C)c3)nc3ccccc32)cc1	22µM	x	x	n	x	n
O=C1CN(C(=O)c2ccc(S(=O)(=O)N3CCCC3)cc2)C(c2ccccc2)c2cc(Br)ccc2N1 (centres undefined)	n	x	x	n	x	n
N#CCCn1c(=O)c(-c2cccs2)nc2cnc(N3CCNCC3)nc21	x	u	n	n	u	x
Cc1ccc(S(=O)(=O)Nc2cccc3ncccc23)cc1	n	n	n	n	n	n
CO/N=C/c1c(-c2ccc(Cl)cc2)nc2cc(C)ccn12	x	8.91µM	n	n	n	n
Cc1ccc2[nH]c(=O)c(CN(CCO)C(=O)N(C)C)cc2c1	28µM	x	x	n	x	x
COc1ccc(CNC(=O)c2cnc3sc(N4CCCC4)nn3c2=O)c(OC)c1	n	x	x	n	x	n
Cc1ccc(NC(=O)Nc2nnc(SCC(=O)N3CCCCC3)s2)cc1	n	x	x	n	x	n
Cc1ccc(NC(=O)/C(C#N)=C/c2ccccc2Cl)cc1C	n	x	x	n	x	n
Cc1ccc(CNC(=O)c2ccc3nc4[nH]c5ccccc5c4nc3c2)cc1	x	u	n	x	7.08µM	n
COc1cc(C2Oc3ccccc3C=C2[N+](=O)[O-])cc(OC)c1OC (centres undefined)	n	u	u	n	13µM	n
O=C(CC(Nc1ccccc1Cl)C(=O)OCC(=O)c1cccs1)c1ccccc1 (centres undefined)	n	n	45µM	x	n	n
CC(=O)C1=C(O)C(=O)N(CCO)C1c1ccccc1 (centres undefined)	n	n	n	n	n	n
c1ccc(-c2sc3ccccc3c2-c2ccc(OCCN3CCCC3)cc2)cc1	u	x	x	n	x	x
COc1ccc(-c2cc(-c3ccc(OC)c(OC)c3)n[nH]2)c(O)c1	n	4µM	n	n	u	n
SMILES	ClpP mod	RORg inh	Sfp PPTase inh	PINK1 modulator	Gal4-VP16 FLuc	Epigenetic reg
COc1ccc(C(=O)NCCc2nnc3n2CCN(CC2CC=CCC2)CC3)cc1 (centres undefined)	x	x	x	n	x	x
Cc1cc(NC(=O)c2cnn(-c3ccccc3)c2-n2cccc2)ccc1Br	n	x	x	n	x	n
Clc1ccc(-n2ncc3c(N4CCCCCC4)ncnc32)cc1	n	u	n	n	14µM	n
COc1cccc(NC(=O)c2oc3ccccc3c2NC(=O)Cc2cccc(C)c2)c1	n	x	x	n	x	n
COc1cccc(CNC(=O)Cn2cc3c(n2)-c2c(oc(C(=O)N4CCOCC4)c2C)CC3)c1	n	x	x	n	x	n
CC(NC(=S)Nc1ccc(F)cc1)C(c1cccs1)N1CCOCC1 (centres undefined)	n	4µM	n	n	u	n
CCOC(=O)c1sc2nc(C)c3c(c2c1N)CC(C)(C)OC3	28µM	n	n	n	n	n
Cc1cccc(NC(c2nnc(-c3ccccc3)o2)c2ccc(F)cc2Cl)c1C (centres undefined)	n	x	x	n	x	n
CCOC(=O)N1CCN(C(=O)COC(=O)CNC(=O)c2ccc(Cl)cc2Cl)CC1	n	x	x	n	x	x
COc1ccc(C2c3c(n(C)c4ccccc34)C(=O)N2CC(=O)Nc2cccc(Cl)c2)cc1 (centres undefined)	16µM	x	x	n	x	n
CCOC(=O)c1c(-c2ccccc2)csc1NC(=S)N(CC)CC	x	u	n	n	u	n
Brc1cccc(/C=N/Nc2nc(N3CCCCC3)nc(N3CCCCC3)n2)c1	x	n	n	x	n	n
Cn1nnnc1Sc1ccc(C(=O)O)cc1[N+](=O)[O-]	x	n	n	n	n	n
Cc1ccc(-c2cc(C(=O)Nc3ccncc3)c3ccccc3n2)cc1	u	x	x	n	x	x
O=C(N/N=C\c1ccc([N+](=O)[O-])o1)c1cncc(Br)c1	n	u	n	n	u	n
Nc1nc(-c2ccccc2)nc2sc3c(c12)CCCC3	32µM	u	n	n	n	n
COc1cc(OC)c(OC)cc1CN1CCN(Cc2cccn2C)CC1	n	n[10 µM]	50µM	n	n	n
c1ccc(C2=NN(c3ccccc3)C(c3ccco3)C2)cc1 (centres undefined)	x	n	u	n	n	n
O=C(COC(=O)CCS(=O)(=O)c1ccc(Cl)cc1)NCCc1ccccc1	n	5.6µM	n	n	n	n
O=C(CCCC(=O)Nc1cccc(Br)c1)N/N=C/c1cc([N+](=O)[O-])ccc1O	n	u	n	n	10µM	x
COc1ccc(OC)c(NC(=O)N2CCN(Cc3nc4ccc(C)cc4o3)CC2)c1	n	x	x	n	x	n
COc1ccc(Nc2nnc(-c3cc4c(ccc5ccccc54)oc3=O)s2)cc1	n	x	x	n	x	n
Cc1ccc(NC(=S)Nc2ccc(F)cc2)c(C)c1	x	11µM	n	n	u	n
Cc1cc(C(=O)N/N=C/c2cc(Br)ccc2OC(=O)c2ccccc2Cl)n[nH]1	n	14.1µM	n	n	u	n
CN(C)c1ccc(C=O)c(O)c1	n	x	x	x	x	x
SMILES	ClpP mod	RORg inh	Sfp PPTase inh	PINK1 modulator	Gal4-VP16 FLuc	Epigenetic reg
O=C1CS/C(=N/N=C2C3CC4CC(C3)CC2C4)N1	n	4.5µM	n	n	3.2µM	n
Cc1ccc(C(=O)O)cc1Nc1nc2ccccc2n2nnnc12	n	x	x	n	x	n
CSC(=S)N/N=C/c1ccccc1	x	1.4µM	n	n	3.2µM	n
Cc1cc(NCc2ccccc2Cl)n2cnnc2n1	n	x	x	n	x	n
CCC1=C(c2ccc(C)cc2)S(=O)(=O)N=C1N1CCC(C(=O)NCCc2ccc(Cl)cc2)CC1	n	x	x	n	x	n
COCCn1c(SC(C)C(=O)Nc2ncc(Cl)cc2Cl)nc2ccccc21 (centres undefined)	u	n	n	n	n	n
CC(C)(CNC(=O)c1ccc([N+](=O)[O-])c(Cl)c1)CNC(=O)c1ccc([N+](=O)[O-])c(Cl)c1	16µM	u	n	n	5µM	n
